# Source: the supplement of paper PMC12282887
# Structures can show the parent of a compound that is named as a salt. ± gives the standard deviation of the averaged measurements.
# System: E. coli BW25113 marRABp lux reporter
# Experiment: promoter activity interaction Z-score (Lux/OD deviation from empty-vector control); higher = stronger promoter induction by the compound
# Method: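 E. coli BW25113 (wild type or ΔmarA/ΔsoxS/Δrob) carrying pTU175 luxCDABE promoter reporters was grown in LB in 384-well plates at 37°C with each of 94 compounds at 4 two-fold concentrations, in biological duplicates. Luminescence and OD600 were read every 30 min for 12 h and integrated as AUC over 8 h (0-8 h WT, 1-9 h mutants). Lux AUC was divided by OD AUC; the interaction score is the residual of a Huber robust fit of each promoter against the empty-vector control, then Z-transformed per promoter.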
SMILES,"promoter activity interaction Z-score (8.6 µg/ml, genetic background: wild type)","promoter activity interaction Z-score (8.6 µg/ml, genetic background: ΔmarA)","promoter activity interaction Z-score (8.6 µg/ml, genetic background: Δrob)","promoter activity interaction Z-score (8.6 µg/ml, genetic background: ΔsoxS)","promoter activity interaction Z-score (17.1 µg/ml, genetic background: wild type)","promoter activity interaction Z-score (17.1 µg/ml, genetic background: ΔmarA)","promoter activity interaction Z-score (17.1 µg/ml, genetic background: Δrob)","promoter activity interaction Z-score (17.1 µg/ml, genetic background: ΔsoxS)","promoter activity interaction Z-score (34.3 µg/ml, genetic background: wild type)","promoter activity interaction Z-score (34.3 µg/ml, genetic background: ΔmarA)","promoter activity interaction Z-score (34.3 µg/ml, genetic background: Δrob)","promoter activity interaction Z-score (34.3 µg/ml, genetic background: ΔsoxS)","promoter activity interaction Z-score (68.6 µg/ml, genetic background: wild type)","promoter activity interaction Z-score (68.6 µg/ml, genetic background: ΔmarA)","promoter activity interaction Z-score (68.6 µg/ml, genetic background: Δrob)","promoter activity interaction Z-score (68.6 µg/ml, genetic background: ΔsoxS)","promoter activity interaction Z-score (28.9 µg/ml, genetic background: wild type)","promoter activity interaction Z-score (28.9 µg/ml, genetic background: ΔmarA)","promoter activity interaction Z-score (28.9 µg/ml, genetic background: Δrob)","promoter activity interaction Z-score (28.9 µg/ml, genetic background: ΔsoxS)","promoter activity interaction Z-score (57.7 µg/ml, genetic background: wild type)","promoter activity interaction Z-score (57.7 µg/ml, genetic background: ΔmarA)","promoter activity interaction Z-score (57.7 µg/ml, genetic background: Δrob)","promoter activity interaction Z-score (57.7 µg/ml, genetic background: ΔsoxS)","promoter activity interaction Z-score (115.5 µg/ml, genetic background: wild type)","promoter activity interaction Z-score (115.5 µg/ml, genetic background: ΔmarA)","promoter activity interaction Z-score (115.5 µg/ml, genetic background: Δrob)","promoter activity interaction Z-score (115.5 µg/ml, genetic background: ΔsoxS)","promoter activity interaction Z-score (230.9 µg/ml, genetic background: wild type)","promoter activity interaction Z-score (230.9 µg/ml, genetic background: ΔmarA)","promoter activity interaction Z-score (230.9 µg/ml, genetic background: Δrob)","promoter activity interaction Z-score (230.9 µg/ml, genetic background: ΔsoxS)"
Nc1ccc(C(=O)O)cc1 [4-Aminobenzoic acid],0.0884 ± 0.35,0.463 ± 0.36,0.185 ± 0.28,0.0813 ± 0.12,0.277 ± 0.097,0.444 ± 0.14,0.444 ± 0.27,-0.00694 ± 0.024,0.29 ± 0.32,-0.226 ± 0.0094,-0.189 ± 0.33,0.117 ± 0.0092,0.174 ± 0.024,1.1 ± 0.03,0.919 ± 0.45,0.753 ± 0.38,–,–,–,–,–,–,–,–,–,–,–,–,–,–,–,–
O=C(O)COCCN1CCN(C(c2ccccc2)c2ccc(Cl)cc2)CC1 (configuration not stated) [Cetirizine dihydrochloride],–,–,–,–,–,–,–,–,–,–,–,–,–,–,–,–,-0.0717 ± 0.029,0.0437 ± 0.062,0.000338 ± 0.29,-0.0906 ± 0.0024,0.151 ± 0.32,-0.0182 ± 0.02,-0.17 ± 0.18,-0.0648 ± 0.1,-0.301 ± 0.014,-0.0679 ± 0.12,-0.391 ± 0.15,-0.384 ± 0.18,-0.385 ± 0.034,-0.279 ± 0.0034,-0.565 ± 0.14,-0.389 ± 0.19
